In experiment [1] the test system is CAOV3. The experiment is described as follows: Primary qHTS to identify gynecologic anti-cancer compounds using libraries of approved drugs and bioactive compounds (AID 1345084). Also: % is scaled to controls: 0 for no effect and ±100 for the full control effect; nearly all actives have a fitted effect of over 55% in size. To be noted: Gynecologic cancer cell panel viability, ATPlite luminescence, 48 h; series mostly up to 57.5 µM. The method in brief:
(§1)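 Cytotoxicity screen measuring ATP content by luciferase luminescence. Each compound is applied at five concentrations for 48 h at 37 C with 5% CO2.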

The subject of experiment [2] is CASKI. Described as above. The note with it: Gynecologic cancer cell panel viability, ATPlite luminescence, 48 h; series mostly up to 57.5 µM. In short, it runs like this: as §1
For orientation: In ATP-based viability assays light output follows the ATP content of the culture.

For experiment [3], the system named is Es-2. The description is as above. To be noted: Gynecologic cancer cell panel viability, ATPlite luminescence, 48 h; series mostly up to 57.5 µM. The method in brief: as §1
The subject of experiment [4] is HeLa. The description is as above. The note with it: Gynecologic cancer cell panel viability, ATPlite luminescence, 48 h; series mostly up to 57.5 µM. In short, it runs like this:
as §1

For experiment [5], the system named is Hek293T. The experiment is described as above. To be noted: Gynecologic cancer cell panel viability, ATPlite luminescence, 48 h, control line for the selectivity index; series mostly up to 57.5 µM. The method in brief:
as §1

Experiment [6] has as its system JEG-3. The experiment is described as above. To be noted: Gynecologic cancer cell panel viability, ATPlite luminescence, 48 h; series mostly up to 57.5 µM. In short, it runs like this: as §1
The subject of experiment [7] is OV90. The description is as above. To be noted: Gynecologic cancer cell panel viability, ATPlite luminescence, 48 h; series mostly up to 57.5 µM. The method in brief:
as §1

Experiment [8] concerns PA-1. Described as above. The note with it: Gynecologic cancer cell panel viability, ATPlite luminescence, 48 h; series mostly up to 57.5 µM. The method in brief: as §1
Experiment [9] concerns SKOV3. The description is as above. The note with it: Gynecologic cancer cell panel viability, ATPlite luminescence, 48 h; series mostly up to 57.5 µM. The method in brief: as §1
The subject of experiment [10] is Tov-21-G. Described as above. To be noted: Gynecologic cancer cell panel viability, ATPlite luminescence, 48 h; series mostly up to 57.5 µM. The method in brief: as §1
Experiment [11] relates to Tov112D. The description is as above. The note with it: Gynecologic cancer cell panel viability, ATPlite luminescence, 48 h; series mostly up to 57.5 µM. In short, it runs like this: as §1
Experiment [12] can be described thus: Drug repurposing screens with cells derived from glioblastoma tumor samples (AID 1345199). Also: nearly all actives have a fitted effect of over 40% in size. Also: potency is read from the fitted curve at half-maximal effect. As to activity, negative = cell killing: % is scaled to controls: 0 for no effect and ±100 for the full control effect. To be noted: GBM patient neurospheres viability, ATP luminescence, 48 h. In short, it runs like this:
(§2)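 Primary testing used CD133+ neurospheres from four GBM patients, seven concentrations, 48 h exposure and ATP-based viability; confirmation added three slower-growing patient lines.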

The subject of experiment [13] is astro. The description is as above. To be noted: viability, ATP luminescence, 48 h; series mostly up to 45.9 µM. In short, it runs like this:
as §2

In experiment [14] the target is Nuclear receptor subfamily 1 group I member 2 (Rattus norvegicus) (UniProt Q9R1A7). The experiment is described as follows: qHTS assay for small molecule activators of the rat pregnane X receptor (rPXR) signaling pathway (AID 651751; call rule not given here; also: 0% is about no effect). The note with it: rPXR reporter cells, luciferase (One-Glo), 24 h. For orientation: In qHTS, concentration-response curves come from the screen itself.
Nuclear receptor subfamily 1 group I member 2 (Rattus norvegicus), sequence (Q9R1A7 whole entry, looked up): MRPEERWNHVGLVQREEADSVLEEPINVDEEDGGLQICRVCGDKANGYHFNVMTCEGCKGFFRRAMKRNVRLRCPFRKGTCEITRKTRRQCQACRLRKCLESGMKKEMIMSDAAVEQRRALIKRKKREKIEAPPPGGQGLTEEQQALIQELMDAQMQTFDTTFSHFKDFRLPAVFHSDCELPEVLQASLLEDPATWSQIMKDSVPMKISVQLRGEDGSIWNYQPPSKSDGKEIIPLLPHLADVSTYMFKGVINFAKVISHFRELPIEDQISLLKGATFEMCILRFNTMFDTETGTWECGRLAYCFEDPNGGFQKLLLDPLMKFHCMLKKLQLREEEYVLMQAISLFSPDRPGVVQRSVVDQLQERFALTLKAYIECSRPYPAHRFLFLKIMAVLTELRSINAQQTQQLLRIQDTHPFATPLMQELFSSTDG

[15] abbreviates: at 45.9 µM (top of the series), tumour line B.
The mark [16] stands for this setting: at 45.9 µM (top of the series), tumour line D.
[17] abbreviates: at 46 µM (top of the series), tumour line A.

“And” between values parts separate entries of the source, which are not always exact repeats. Equal entries are not always repeated. A number with no mark means an inactive call. Results filed as inconclusive are left out. Some structures have more than one record in an assay (separate samples or runs), and their calls can disagree. The source made the active and inactive calls. Unless noted, calls follow the shape of the dose curve; as a rule, active = well fitted curve in the direction sought with a large enough effect; inconclusive = small, poorly fitted or top-dose-only effect, or another doubt; inactive = no such curve, though single readings can be large; an effect the other way counts as inactive or inconclusive.

Among the data in PubChem BioAssay (NCATS) are Potency, activity, negative = cell killing and max response values, retold here.

For the compound `Cc1cccc(C)c1NC(=O)CN1CCCC1=O`, the Potency result in [1], in experiment [2], in [3], in experiment [4], in [5] and in experiment [6] was “inactive” in each case. Further, the Potency entry in experiment [7], in [8], in [9], in experiment [10], in experiment [11] and in experiment [13] was “inactive” in each case. For the same compound, the activity, negative = cell killing in [12] (setting [15]) was -2.88%; in experiment [12] (setting [16]) it was -0.691%; in experiment [12] (setting [17]), -27.7%.

As for `O=P1(NCCCl)OCCCN1CCCl` (stereo not given), the Potency result in experiment [1], in experiment [2], in experiment [3], in experiment [4], in [5] and in experiment [6] was “inactive” throughout. Moreover, the Potency result in experiment [7], in experiment [8], in experiment [9], in experiment [10], in experiment [11] and in [13] was “inactive” throughout. Besides, the activity, negative = cell killing is -10.6% in [12] (at 21.2 µM (top of the series), tumour line B); -4.8% in experiment [12] (at 21.2 µM (top of the series), tumour line D); -27.9% in experiment [12] (at 21.3 µM (top of the series), tumour line A).

For the compound `CN1CCN(C(=O)O[C@H]2c3nccnc3C(=O)N2c2ccc(Cl)cn2)CC1`, the Potency result in [1], in experiment [2], in [3], in experiment [4], in experiment [5] and in experiment [6] was “inactive” throughout. Further, the Potency entry in experiment [7], in experiment [8], in experiment [9], in experiment [10], in [11] and in [13] was “inactive” throughout. For the same compound, the activity, negative = cell killing in experiment [12] (setting [15]) is -4.94%; in [12] (setting [16]) it was -12.7%; in experiment [12] (setting [17]), -22.2%.

Regarding `c1ccc2c(c1)Nc1ccccc1S2`, the Potency result in experiment [1], in [2], in experiment [3], in [4], in experiment [5] and in experiment [6] was “inactive” in each case. Besides, the Potency result in [7], in experiment [8], in experiment [9], in [10], in experiment [11] and in experiment [13] was “inactive” throughout. The activity, negative = cell killing was -14.1% in experiment [12] (setting [15]); -9.6% in [12] (setting [16]); -11.1% in [12] (at 91.6 µM (top of the series), tumour line B); -20.1% in experiment [12] (at 91.6 µM (top of the series), tumour line D). Also, the Potency in [12] (tumour line A) is 31.6 µM (active). In addition, the max response in experiment [14] was 0.0251% and 2.69%.

As to `NP(N)(=O)NC(=O)c1ccc(F)cc1`, the Potency result in [1], in experiment [2], in experiment [3], in experiment [4], in [5] and in experiment [6] was “inactive” throughout. Besides, the Potency entry in experiment [7], in experiment [8], in experiment [9], in experiment [10], in experiment [11] and in experiment [13] was “inactive” each time. In addition, the activity, negative = cell killing in experiment [12] (setting [15]) was -10%; in experiment [12] (setting [16]), -14.8%; in experiment [12] (setting [17]), -25.8%.

As for `O=C(O)c1ccc2[nH]cc(CCCCN3CC=C(c4ccccc4)CC3)c2c1`, the Potency result in experiment [1], in experiment [2], in experiment [3], in experiment [4], in experiment [5] and in [6] was “inactive” each time. Moreover, the Potency result in [7], in [8], in experiment [9], in experiment [10], in experiment [11] and in experiment [13] was “inactive” throughout. The activity, negative = cell killing in experiment [12] (setting [15]) was -0.385%; in [12] (setting [16]), -15.3%.

Take `C#CCOC(C(=O)OCCN(C)C)(c1ccccc1)c1ccccc1`: the Potency result in experiment [1], in experiment [2], in experiment [3], in experiment [4], in [5] and in experiment [6] was “inactive” each time. For the same compound, the Potency result in [7], in experiment [8], in [10], in experiment [11] and in experiment [13] was “inactive” in each case. Besides, the results for the activity, negative = cell killing in experiment [12] (setting [15]) and in experiment [12] (setting [16]) were 3.88% and 1.28%, respectively.

`O=[N+]([O-])c1cc([As](=O)(O)O)ccc1O`: the Potency entry in experiment [1], in [2], in experiment [3], in [4], in [5] and in experiment [6] was “inactive” in each case. In addition, the Potency entry in experiment [7], in [8], in experiment [9], in [10], in experiment [11] and in [13] was “inactive” each time.

Consider `O=C1CC[C@@]2(O)[C@H]3Cc4ccc(O)c5c4[C@@]2(CCN3CC2CC2)[C@H]1O5`, for which the Potency result in experiment [1], in experiment [2], in experiment [3], in experiment [4], in experiment [5] and in experiment [6] was “inactive” throughout. Besides, the Potency entry in experiment [7], in experiment [8], in [9], in experiment [10], in experiment [11] and in experiment [13] was “inactive” in each case. The activity, negative = cell killing in experiment [12] (setting [15]) was 1.04%; in experiment [12] (setting [16]) it was -3.21%.

As to `CCCN1CCC[C@@H]2Cc3nc(N)ncc3C[C@H]21`, the Potency result in [1], in experiment [2], in experiment [3], in [4], in experiment [5] and in experiment [6] was “inactive” in each case. The Potency result in [7], in [8], in experiment [9], in experiment [10], in experiment [11] and in [13] was “inactive” throughout. The activity, negative = cell killing is -7.67% in [12] (setting [15]) and -0.18% in experiment [12] (setting [16]).

`CCN(CC)C(=O)N[C@@H]1C=C2c3cccc4[nH]cc(c34)C[C@@H]2N(C)C1`: the Potency result in experiment [1], in [2], in experiment [3], in experiment [4], in [5] and in experiment [6] was “inactive” each time. Further, the Potency entry in [7], in experiment [8], in experiment [9], in experiment [10], in experiment [11] and in experiment [13] was “inactive” throughout. For the same compound, the activity, negative = cell killing in [12] (setting [15]) is -7.53%; in [12] (setting [16]) it was -22.7%.

Consider `CC(C)NCC(O)c1ccccc1Cl` (stereo not given), for which the Potency entry in experiment [1], in [2], in [3], in experiment [4], in experiment [5] and in [6] was “inactive” throughout. The Potency entry in [7], in [8], in experiment [9], in experiment [10], in experiment [11] and in experiment [13] was “inactive” each time. For the same compound, the activity, negative = cell killing in experiment [12] (setting [15]) is -16.7%; in [12] (setting [16]), -18.1%.

`Cc1cccc(C)c1NC1=NCCCS1`: the Potency entry in [1], in experiment [2], in [3], in experiment [4], in experiment [5] and in experiment [6] was “inactive” throughout. Moreover, the Potency entry in experiment [7], in experiment [8], in [9], in [10], in experiment [11] and in [13] was “inactive” throughout. Besides, in experiment [12] (setting [15]), the activity, negative = cell killing was -12.3%. Further, the Potency in experiment [12] (tumour line A) was 17.8 µM (active).

`CCC(C(N)=O)N1CCCC1=O` (stereo not given): the Potency result in experiment [1], in [2], in [3], in experiment [4], in [5] and in [6] was “inactive” throughout. Besides, the Potency entry in experiment [7], in [8], in experiment [10], in [11] and in experiment [13] was “inactive” throughout. Moreover, the activity, negative = cell killing in experiment [12] (setting [15]) was -7.31%; in experiment [12] (setting [16]), -6.8%; in experiment [12] (setting [17]), -24.9%.

As to `C#CCN(C)[C@H](C)Cc1ccccc1`, the Potency entry in [1], in experiment [2], in experiment [3], in experiment [4], in experiment [5] and in experiment [6] was “inactive” throughout. Also, the Potency entry in [7], in experiment [8], in experiment [10], in [11] and in experiment [13] was “inactive” in each case. Further, the activity, negative = cell killing in experiment [12] (setting [15]) was -10.5%; in experiment [12] (setting [16]), -14.3%; in experiment [12] (setting [17]), -47.6%.
